B1: ENSMUSG00000090935.713|Synj2bp (ssRNA)
RNA: GGGAGUUCUACAGUCCGACGAUCGCUUCGAUAUCCGCAUGCUAAAGUCCAGAGCUCUGCUCUCUGAGCAUCUGCCCCAGAUACAGAGGCAGAGUAUGAAGUGGAACAUUGUUUUAUUCCUAGGUGCUCAGGACAGACUGAUCAACCUCCAGUAACAUAUGUGGUUAGUAAGUGCUUCAGCUUGUGUAGCCAUUAAUAACCAAGUCAUAGGAUUGUGAAUCUAAAAUACUCCUGGGUAAAAUUUGUAUUAGAAUGGAAAAAAAAAUGAGGGUCAGAAAGGUGAGCUAACUUCAAGUUAGAUACUCUCUUGCGGUCGCACUAGUGUGGAAUUCUCGGGUGUCAAGG
B2: ENSMUSG00000031028.413|Tub (ssRNA)
RNA: GGGAGUUCUACAGUCCGACGAUCGCUUCGAUAUCCGCAUGCUACCCCUCUUCUUUUUGGUCCUUGGCUGGGUAGCAAAUUGGUGAGAAGAGCAGCCUAGUCUGUAAGAGUGCAGGGCAGCUGGAACCUUAGGCAGCUCCUCUGUAUGCUACCGGCUCCACACCCUAACACUCUCCACCCUCUGCUCCAAACCAGUUCUUCUGCAGAGUGGUGAUGUUAGCUUCCCCAGCUCCUCUCCAAGUCUAGCUUUUUCUGUCCUUCUGGCUCCAAGGUGCUCUGUGUCUGUGUGUGUGUGUCUGUCUGUCUCUUGCGGUCGCACUAGUGUGGAAUUCUCGGGUGUCAAGG
B3: ENSMUSG00000031028.411|Tub (ssRNA)
RNA: GGGAGUUCUACAGUCCGACGAUCGCUUCGAUAUCCGCAUGCUACUUACCCCUCAUCCCCUCUUCUUUUUGGUCCUUGGCUGGGUAGCAAAUUGGUGAGAAGAGCAGCCUAGUCUGUAAGAGUGCAGGGCAGCUGGAACCUUAGGCAGCUCCUCUGUAUGCUACCGGCUCCACACCCUAACACUCUCCACCCUCUGCUCCAAACCAGUUCUUCUGCAGAGUGGUGAUGUUAGCUUCCCCAGCUCCUCUCCAAGUCUAGCUUUUUCUGUCCUUCUGGCUCCAAGGUGCUCUGUGUCUGUGUGUGUCUCUUGCGGUCGCACUAGUGUGGAAUUCUCGGGUGUCAAGG
B4: ENSMUSG00000031028.412|Tub (ssRNA)
RNA: GGGAGUUCUACAGUCCGACGAUCGCUUCGAUAUCCGCAUGCUACCUCAUCCCCUCUUCUUUUUGGUCCUUGGCUGGGUAGCAAAUUGGUGAGAAGAGCAGCCUAGUCUGUAAGAGUGCAGGGCAGCUGGAACCUUAGGCAGCUCCUCUGUAUGCUACCGGCUCCACACCCUAACACUCUCCACCCUCUGCUCCAAACCAGUUCUUCUGCAGAGUGGUGAUGUUAGCUUCCCCAGCUCCUCUCCAAGUCUAGCUUUUUCUGUCCUUCUGGCUCCAAGGUGCUCUGUGUCUGUGUGUGUGUGUCUCUCUUGCGGUCGCACUAGUGUGGAAUUCUCGGGUGUCAAGG
B5: ENSMUSG00000031028.410|Tub (ssRNA)
RNA: GGGAGUUCUACAGUCCGACGAUCGCUUCGAUAUCCGCAUGCUAAGAUCCCUUACCCCUCAUCCCCUCUUCUUUUUGGUCCUUGGCUGGGUAGCAAAUUGGUGAGAAGAGCAGCCUAGUCUGUAAGAGUGCAGGGCAGCUGGAACCUUAGGCAGCUCCUCUGUAUGCUACCGGCUCCACACCCUAACACUCUCCACCCUCUGCUCCAAACCAGUUCUUCUGCAGAGUGGUGAUGUUAGCUUCCCCAGCUCCUCUCCAAGUCUAGCUUUUUCUGUCCUUCUGGCUCCAAGGUGCUCUGUGUCUGUCUCUUGCGGUCGCACUAGUGUGGAAUUCUCGGGUGUCAAGG
B6: ENSMUSG00000031028.414|Tub (ssRNA)
RNA: GGGAGUUCUACAGUCCGACGAUCGCUUCGAUAUCCGCAUGCUAUUCUUUUUGGUCCUUGGCUGGGUAGCAAAUUGGUGAGAAGAGCAGCCUAGUCUGUAAGAGUGCAGGGCAGCUGGAACCUUAGGCAGCUCCUCUGUAUGCUACCGGCUCCACACCCUAACACUCUCCACCCUCUGCUCCAAACCAGUUCUUCUGCAGAGUGGUGAUGUUAGCUUCCCCAGCUCCUCUCCAAGUCUAGCUUUUUCUGUCCUUCUGGCUCCAAGGUGCUCUGUGUCUGUGUGUGUGUGUCUGUCUGUGUGUGUCUCUUGCGGUCGCACUAGUGUGGAAUUCUCGGGUGUCAAGG
B7: ENSMUSG00000031028.415|Tub (ssRNA)
RNA: GGGAGUUCUACAGUCCGACGAUCGCUUCGAUAUCCGCAUGCUAUUGGUCCUUGGCUGGGUAGCAAAUUGGUGAGAAGAGCAGCCUAGUCUGUAAGAGUGCAGGGCAGCUGGAACCUUAGGCAGCUCCUCUGUAUGCUACCGGCUCCACACCCUAACACUCUCCACCCUCUGCUCCAAACCAGUUCUUCUGCAGAGUGGUGAUGUUAGCUUCCCCAGCUCCUCUCCAAGUCUAGCUUUUUCUGUCCUUCUGGCUCCAAGGUGCUCUGUGUCUGUGUGUGUGUGUCUGUCUGUGUGUGUGUGUGUCUCUUGCGGUCGCACUAGUGUGGAAUUCUCGGGUGUCAAGG

Over roughly 9,900 sequences, “r (bound/input frequency ratio)” has its median near 0.7; the highest 2% begin near 6.5. The list comes from a sample in which the highest values are over-represented; it also holds similar and randomly drawn sequences.

Chain of TDP-43 (Q13148 whole entry): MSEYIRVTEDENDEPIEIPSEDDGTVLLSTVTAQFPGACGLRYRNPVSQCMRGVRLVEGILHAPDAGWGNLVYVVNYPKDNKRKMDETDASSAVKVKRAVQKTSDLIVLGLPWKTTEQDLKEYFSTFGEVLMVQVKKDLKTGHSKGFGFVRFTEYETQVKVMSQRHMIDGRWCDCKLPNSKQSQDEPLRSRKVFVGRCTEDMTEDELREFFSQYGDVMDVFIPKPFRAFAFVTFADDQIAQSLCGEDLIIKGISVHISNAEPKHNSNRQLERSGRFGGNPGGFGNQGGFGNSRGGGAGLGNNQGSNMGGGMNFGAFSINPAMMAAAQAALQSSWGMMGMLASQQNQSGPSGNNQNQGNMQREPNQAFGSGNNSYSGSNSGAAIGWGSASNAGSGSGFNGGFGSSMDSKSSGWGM

This assay addresses TDP-43 (Homo sapiens, UniProt Q13148 1-414). Kind of assay: RNA Bind-n-Seq with designed 260-mer pool; 25 mM Tris-HCl, 150 mM KCl, 3 mM MgCl2, BSA (printed 500 mg/mL), 20 units/mL SUPERase IN; pH not stated; 500 nM RNA pool, 1 h, 4 C; TDP-43 5, 50, 500 nM; high values mean tight binding. The settings on record: protein: recombinant; tags: SBP (GST cleaved off with PreScission; pGEX-GST-SBP). Summed up:
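For each oligo, R gives binding as its mapped-read-normalized abundance after pulldown divided by its abundance in input. Bead-captured SBP-tagged TDP-43 (5, 50 or 500 nM) was incubated with 500 nM of an in vitro-transcribed 260-nt 3′ UTR oligo pool for 1 h at 4 °C in 25 mM Tris-HCl, 150 mM KCl, 3 mM MgCl2, BSA and SUPERase IN on streptavidin beads. Washed, biotin-eluted RNA was reverse transcribed, PCR-amplified and sequenced.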
Consider B1, for which the binding signal was 1.85 R (bound/input frequency ratio). The same measure for B2: 3.56 R (bound/input frequency ratio); for B3: 1.34 R (bound/input frequency ratio); for B4: 2.36 R (bound/input frequency ratio). Turning to B5, the binding signal is 1.11 R (bound/input frequency ratio).

For B6, the binding signal was 6.55 R (bound/input frequency ratio). The same measure for B7: 6.65 R (bound/input frequency ratio).
